Active and inactive are the calls of the source.
How the values were obtained:
Albumin (Bos taurus) = Albumin (Bos taurus) (UniProt P02769); experiment: compounds binding labelled BSA control protein – biochemical, small-molecule microarray, Alexa647 label, 635/667 nm fluorescence, artefact control for SMM control protein annotation, profiling panel (AID 1118); settings: BSA-A647 binding, fluorescence 635 nm, higher = more signal;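 note: score merges 667 nm emission intensity and signal-to-noise per printed compound spot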
[1] = probe aXIP binding to arrayed compounds – biochemical, NeuroSMM set, 635/667 nm fluorescence, primary screen (AID 1119); settings: small-molecule microarray, higher = more signal, called active from +8 up or from −8 down;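 note: probe is the protein aXip251-270 applied at 1 µg/mL to compound-printed slides; binding of probe to printed compounds measured as 667 nm fluorescence plus signal to noise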
[2] = probe aNOTCH3 binding on compound microarray – biochemical, small-molecule microarray, 635/667 nm fluorescence, primary screen (AID 1120); settings: higher = more signal;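 note: probe is a biotin-tagged antibody raised against NOTCH3 rather than NOTCH3 protein; score merges spot fluorescence near 667 nm with spot signal to noise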
[3] = probe aNOTCH2 binding on compound microarray – biochemical, small-molecule microarray, 635/667 nm fluorescence, primary screen (AID 1121); settings: higher = more signal;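 note: score merges feature fluorescence read at 667 nm with its signal to noise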
[4] = biological target: Carbonic anhydrase 2 (Homo sapiens) (UniProt P00918); experiment: compounds binding carbonic anhydrase 2 – biochemical, small-molecule microarray, Alexa647-labelled CAII, profiling panel (AID 1122); settings: CAII-A647 binding fluorescence, higher = more signal
[5] = COS7 lysate on small-molecule microarray, probe aHis, 635 nm (AID 1123); settings: COS7 cell lysate, fluorescence, higher = more signal;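 note: z-score combines 667nm fluorescence intensity with signal-to-noise per printed compound spot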
[6] = probe aLAP1 signal on lysate-treated microarray – cell lysate, small-molecule microarray, COS7 lysate, primary screen (AID 1124); settings: probe aLAP1, fluorescence, higher = more signal;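 note: lysate comes from COS7 cells expressing LAP1 and is applied at 0.3 µg/mL; score merges spot fluorescence near 667 nm with signal-to-noise over triplicate slides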
Sam68 (KHDRBS1) = experiment: compounds binding KHDRBS1 protein – biochemical, small-molecule microarray, 635 nm fluorescence, primary screen (AID 1125); settings: higher = more signal;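 note: score merges 667 nm channel intensity with signal to noise over triplicate slides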
[7] = tested on: Chordin-like protein 2 (CHRDL2); experiment: compounds binding chordin-like 2 – biochemical, small-molecule microarray, 635 nm fluorescence, primary screen (AID 1126); settings: fluorescence 635 nm, higher = more signal;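 note: printed compound slides probed with Chrdl2 protein at 4 µg/mL for 1 h at 4 C; score merges 667 nm emission intensity with signal to noise over three replicate slides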
[8] = biological target: Concanavalin-A (Canavalia ensiformis) (UniProt P02866); experiment: compounds binding concanavalin A lectin – biochemical, small-molecule microarray, Alexa647 label, 635 nm, artefact control for SMM control protein annotation, primary screen (AID 1127); settings: ConA-A647 binding fluorescence, higher = more signal;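 note: z combines 667 nm emission intensity with signal-to-noise across three replicate slides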
[9] = compounds binding Alexa647 anti-His antibody – biochemical, small-molecule microarray, 635 nm fluorescence, artefact control for SMM control protein annotation, primary screen (AID 1128); settings: higher = more signal;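 note: score merges feature fluorescence with signal-to-noise for each printed compound spot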
[10] = tested on: Human papillomavirus type 1a E7 protein (residues 1-88); experiment: HPV1a E7 small-molecule binders, primary screen, biochemical, small-molecule microarray, residues 1-88, 635 nm (AID 1129); settings: small-molecule microarray binding, fluorescence 635 nm; higher = more signal
[11] = biological target: Focal adhesion kinase 1 (Homo sapiens) (UniProt Q05397); experiment: PTK2 protein binding on printed compound slides – biochemical, small-molecule microarray, 635/667 nm fluorescence, BSA, DTT, primary screen (AID 1130); settings: 635 nm fluorescence, higher = more signal;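 note: composite of spot emission at 667 nm and signal to noise over triplicate slides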
[12] = tested on: Fibrinogen (Alexa647-labelled); experiment: Alexa647-fibrinogen binding to printed small molecules – biochemical, small-molecule microarray, 635/667 nm fluorescence, artefact control for SMM control-protein annotation, profiling panel (AID 1131); settings: fibrinogen-A647 binding fluorescence, higher = more signal;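 note: z-score merges 667 nm fluorescence with per-spot signal-to-noise over triplicate slides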
[13] = biological target: Follistatin (Homo sapiens) (UniProt P19883); experiment: FST protein binding to printed compounds – biochemical, small-molecule microarray, 635/667 nm fluorescence, primary screen (AID 1132); settings: 635 nm fluorescence, higher = more signal
[14] = biological target: Fibroblast growth factor 2 (Homo sapiens) (UniProt P09038); experiment: basic fibroblast growth factor binding to printed compounds – biochemical, small-molecule microarray, 635/667 nm fluorescence, primary screen (AID 1133); settings: FGF2, fluorescence 635/667, higher = more signal
[15] = JC-1 mitochondrial potential readout, lung cancer cells – cell-based, A549, JC-1 fluorescence, basal, 24 h, 100 nL, profiling panel (AID 1138); settings: higher = more signal;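 note: A549 lung adenocarcinoma cells under basal conditions with no added stimulus; test concentration not given here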
Lefty1 = Lefty1 protein binding to printed compounds – biochemical, small-molecule microarray, 635/667 nm fluorescence, primary screen (AID 1139); settings: fluorescence 635/667, higher = more signal
[16] = tested on: wheat germ agglutinin (Triticum aestivum), Alexa647-labelled; experiment: Alexa647-WGA lectin binding to printed small molecules – biochemical, small-molecule microarray, 635/667 nm fluorescence, artefact control for SMM control-protein annotation, profiling panel (AID 1140); settings: WGA-A647 binding, 635 nm fluorescence, higher = more signal;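 note: score merges 667 nm feature emission with signal to noise over triplicate slides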
[17] = biological target: Luciferin 4-monooxygenase (Photinus pyralis) (UniProt P08659); experiment: inhibition of purified Photinus pyralis luciferase – biochemical, luminescence, purified enzyme, 2006 set, primary screen (AID 1141); settings: purified firefly luciferase, SteadyGlo luminescence, 30 min; higher = more signal, called active from +8 up or from −8 down;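 note: cell-free assay with purified firefly luciferase at 100 ng per well in PBS; test concentration not given here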
Chain of Luciferin 4-monooxygenase (Photinus pyralis) (P08659 whole entry, looked up): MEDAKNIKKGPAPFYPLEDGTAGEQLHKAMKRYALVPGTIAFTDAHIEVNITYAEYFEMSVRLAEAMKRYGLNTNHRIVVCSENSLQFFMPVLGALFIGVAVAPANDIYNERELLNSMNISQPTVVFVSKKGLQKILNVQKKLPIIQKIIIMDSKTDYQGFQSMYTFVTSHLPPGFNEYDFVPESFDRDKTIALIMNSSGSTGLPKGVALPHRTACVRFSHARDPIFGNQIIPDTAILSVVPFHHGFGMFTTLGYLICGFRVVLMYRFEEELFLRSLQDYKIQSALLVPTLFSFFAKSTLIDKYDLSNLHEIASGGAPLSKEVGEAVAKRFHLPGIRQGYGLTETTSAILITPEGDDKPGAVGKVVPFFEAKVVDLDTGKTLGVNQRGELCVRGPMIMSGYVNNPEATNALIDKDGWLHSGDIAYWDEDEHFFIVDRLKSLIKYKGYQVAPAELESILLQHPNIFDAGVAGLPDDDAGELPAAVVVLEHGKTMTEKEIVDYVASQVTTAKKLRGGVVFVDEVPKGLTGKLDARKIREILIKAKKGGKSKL

Chain of Concanavalin-A (Canavalia ensiformis) (P02866 whole entry, looked up): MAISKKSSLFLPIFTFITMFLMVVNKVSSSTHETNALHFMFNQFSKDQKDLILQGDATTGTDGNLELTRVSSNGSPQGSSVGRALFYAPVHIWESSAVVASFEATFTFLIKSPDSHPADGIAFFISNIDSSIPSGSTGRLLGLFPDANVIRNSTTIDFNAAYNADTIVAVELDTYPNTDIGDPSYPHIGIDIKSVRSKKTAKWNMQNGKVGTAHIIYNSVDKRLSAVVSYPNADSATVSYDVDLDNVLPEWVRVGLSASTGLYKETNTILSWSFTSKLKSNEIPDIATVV
Chain of Albumin (Bos taurus) (P02769 whole entry, looked up): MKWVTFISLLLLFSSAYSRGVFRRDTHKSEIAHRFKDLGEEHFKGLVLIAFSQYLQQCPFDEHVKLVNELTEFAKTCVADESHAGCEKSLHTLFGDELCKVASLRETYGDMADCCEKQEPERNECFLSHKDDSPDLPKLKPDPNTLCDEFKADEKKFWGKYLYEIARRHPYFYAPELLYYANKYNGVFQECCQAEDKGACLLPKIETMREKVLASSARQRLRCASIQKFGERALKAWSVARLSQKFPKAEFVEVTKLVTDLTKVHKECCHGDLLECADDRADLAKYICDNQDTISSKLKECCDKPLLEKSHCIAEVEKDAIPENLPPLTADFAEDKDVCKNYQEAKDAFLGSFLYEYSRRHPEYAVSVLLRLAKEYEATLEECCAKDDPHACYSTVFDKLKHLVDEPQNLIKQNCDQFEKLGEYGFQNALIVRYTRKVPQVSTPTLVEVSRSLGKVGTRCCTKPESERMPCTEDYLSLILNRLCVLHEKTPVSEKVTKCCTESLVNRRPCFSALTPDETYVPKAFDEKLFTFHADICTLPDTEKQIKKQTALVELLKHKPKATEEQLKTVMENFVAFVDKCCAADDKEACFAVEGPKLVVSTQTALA
Chain of Focal adhesion kinase 1 (Homo sapiens) (Q05397 whole entry, looked up): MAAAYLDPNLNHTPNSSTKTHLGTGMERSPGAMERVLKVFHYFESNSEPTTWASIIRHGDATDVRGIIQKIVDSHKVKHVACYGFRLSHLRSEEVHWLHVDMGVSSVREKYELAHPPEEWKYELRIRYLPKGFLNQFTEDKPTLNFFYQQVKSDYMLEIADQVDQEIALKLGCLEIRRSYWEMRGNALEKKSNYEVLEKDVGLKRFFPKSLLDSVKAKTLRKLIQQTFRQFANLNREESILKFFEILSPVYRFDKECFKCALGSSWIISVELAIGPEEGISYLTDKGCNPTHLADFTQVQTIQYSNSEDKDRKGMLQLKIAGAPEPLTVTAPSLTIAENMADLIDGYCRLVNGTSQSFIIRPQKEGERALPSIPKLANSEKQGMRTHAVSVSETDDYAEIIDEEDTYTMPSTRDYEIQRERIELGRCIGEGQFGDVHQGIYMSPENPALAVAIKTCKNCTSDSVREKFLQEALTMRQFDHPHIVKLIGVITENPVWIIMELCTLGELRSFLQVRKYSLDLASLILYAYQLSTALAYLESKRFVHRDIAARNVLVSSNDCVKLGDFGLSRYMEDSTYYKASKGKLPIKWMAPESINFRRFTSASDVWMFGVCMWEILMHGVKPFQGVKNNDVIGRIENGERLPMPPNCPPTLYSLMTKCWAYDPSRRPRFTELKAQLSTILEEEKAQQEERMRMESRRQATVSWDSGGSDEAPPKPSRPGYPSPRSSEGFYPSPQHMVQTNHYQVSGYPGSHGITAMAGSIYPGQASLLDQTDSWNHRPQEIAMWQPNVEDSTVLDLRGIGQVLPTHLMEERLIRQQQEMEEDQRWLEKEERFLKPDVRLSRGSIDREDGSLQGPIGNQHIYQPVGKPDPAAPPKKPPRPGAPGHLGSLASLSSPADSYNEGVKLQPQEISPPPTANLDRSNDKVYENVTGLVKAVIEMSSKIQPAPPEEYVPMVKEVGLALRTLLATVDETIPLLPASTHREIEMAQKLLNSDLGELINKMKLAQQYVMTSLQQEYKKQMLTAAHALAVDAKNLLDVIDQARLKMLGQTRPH
Chain of Follistatin (Homo sapiens) (P19883 whole entry, looked up): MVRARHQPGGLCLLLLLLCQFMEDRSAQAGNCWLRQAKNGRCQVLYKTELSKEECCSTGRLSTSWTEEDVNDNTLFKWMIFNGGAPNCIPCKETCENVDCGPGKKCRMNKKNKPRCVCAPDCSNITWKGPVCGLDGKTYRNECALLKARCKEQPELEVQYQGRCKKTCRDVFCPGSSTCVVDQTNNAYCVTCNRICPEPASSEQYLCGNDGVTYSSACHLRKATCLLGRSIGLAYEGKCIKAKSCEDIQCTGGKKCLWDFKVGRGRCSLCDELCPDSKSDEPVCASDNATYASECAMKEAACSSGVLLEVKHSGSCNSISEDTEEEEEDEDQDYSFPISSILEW
Chain of Fibroblast growth factor 2 (Homo sapiens) (P09038 whole entry, looked up): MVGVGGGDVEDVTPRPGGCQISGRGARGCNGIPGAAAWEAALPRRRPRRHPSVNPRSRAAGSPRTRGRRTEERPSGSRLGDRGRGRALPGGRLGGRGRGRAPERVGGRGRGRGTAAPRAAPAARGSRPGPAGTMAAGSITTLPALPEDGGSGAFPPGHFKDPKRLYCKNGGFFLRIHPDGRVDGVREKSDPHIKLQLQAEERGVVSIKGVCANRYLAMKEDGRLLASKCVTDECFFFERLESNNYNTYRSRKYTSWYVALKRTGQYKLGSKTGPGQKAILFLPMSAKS

Row | SMILES | composite z-score (Albumin (Bos taurus)) | composite Z-score [1] | composite z-score [2] | composite z-score [3] | composite z-score [4] | composite z-score [5] | composite z-score [6] | composite z-score (Sam68 (KHDRBS1)) | composite z-score [7] | composite z-score [8] | composite z-score [9] | composite z-score [10] | composite z-score [11] | composite z-score [12] | composite z-score [13] | composite z-score [14] | z-score [15] | composite z-score (Lefty1) | composite z-score [16] | z-score [17]
1 | COCCOC(=O)N1C(=O)[C@@]2(c3ccccc31)[C@H](C(=O)Nc1nc3ccccc3s1)[C@H]1C(=O)O[C@H](c3ccccc3)[C@H](c3ccccc3)N1[C@@H]2c1ccc(O)cc1 | 0.794 | -0.706 (inactive) | 0.288 | -0.0551 | 0.435 | 0.903 | 0.418 | 1.3 | 0.318 | 1.21 | 1.68 | 1.2 | 0.261 | 0.976 | 1.32 | 1.06 | -2.31 | 0.983 | 1.16 | -2.88 (inactive)
2 | CC(C)N1CC=CC23O[C@@H]4/C=C\CCCOC(=O)C4[C@H]2C(=O)N(CCCO)[C@@H]3C1=O (stereo not given in full) | -1.17 | 1.73 (inactive) | -0.249 | -0.125 | 0.962 | -0.0009 | -0.745 | -0.594 | -1.72 | -0.564 | -0.936 | -1.26 | -0.134 | -1.72 | -0.995 | -1.23 | 1.25 | -1.42 | -0.965 | -1.38 (inactive)
3 | COCCCNC(=O)[C@@]1(Cc2ccccc2CN=[N+]=[N-])COC(c2ccc(OCCCO)cc2)=N1 | 0.922 | 0.536 (inactive) | 0.248 | 0.0261 | 0.673 | 2.83 | 0.413 | 1.3 | -2.16 | 1.13 | 2.69 | 1.21 | 0.759 | 0.479 | 0.186 | -0.742 | 1.79 | -0.713 | 1.03 | -1.59 (inactive)
4 | CC(C)(C)OC(=O)CC[C@@]1(C(=O)N2CCOCC2)N=C(c2ccc(OCCCO)cc2)O[C@@H]1c1ccccc1 | 1.01 | -0.0503 (inactive) | 0.0927 | -0.0017 | 0.904 | 3.76 | 0.599 | 1.31 | -1.26 | 0.962 | 3.83 | 1.25 | 0.217 | 0.938 | 1.33 | 0.324 | 2.16 | -0.508 | 1.54 | -1.99 (inactive)
5 | COc1ccc(C#Cc2ccc3c(c2)[C@]2(C(=O)N3)[C@H](c3ccc(O)cc3)N3[C@H](c4ccccc4)[C@H](c4ccccc4)OC(=O)[C@H]3[C@@H]2C(=O)N2CCN(c3ncccn3)CC2)cc1 | 0.888 | 4.41 (inactive) | 0.116 | 0.0557 | 0.462 | 0.868 | 0.97 | 1.31 | -0.176 | 1.08 | 1.2 | 0.885 | 1.71 | 0.763 | 0.722 | 0.143 | -0.308 | -0.151 | 0.929 | -1.27 (inactive)
